Compounds without any hit were thinned out: in the full panel of roughly 83,000, 20% have a hit.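 Results are percent growth after 48 hours of single-concentration exposure. 100 means growth as in untreated cells, lower positive values show inhibition; negative values down to -100 show cell death.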 A number with no mark means an inactive call. Active and inactive are the calls of the source. The calls were made as follows: active = growth percent below 10; inactive = the rest.
How the values were obtained:
Assay in all cases: NCI-60 one-dose screen, 48 h (100 = growth as untreated, 0 = no growth, -100 = all killed)
Details in all cases: 10 µM unless noted
[1] = system: NCI-H23 lung
[2] = system: NCI-H226 lung
[3] = system: NCI-H322M lung
[4] = system: HOP-62 NSCLC
[5] = system: NCI-H460 lung
[6] = system: HOP-92 NSCLC
[7] = system: NCI-H522 lung
[8] = system: 786-0 renal
[9] = system: COLO 205 colon
[10] = system: DU-145 prostate
[11] = system: K-562 leukemia
[12] = system: MALME-3M melanoma
[13] = system: MDA-MB-231 breast
[14] = system: RXF 393 renal
[15] = system: SF-268 CNS
[16] = system: SF-295 CNS
[17] = system: SF-539 CNS
[18] = system: UACC-257 melanoma
[19] = system: M14 melanoma

| SMILES | growth [1] | growth [2] | growth [3] | growth [4] | growth [5] | growth [6] | growth [7] | growth [8] | growth [9] | growth [10] | growth [11] | growth [12] | growth [13] | growth [14] | growth [15] | growth [16] | growth [17] | growth [18] | growth [19] |
| --- | --- | --- | --- | --- | --- | --- | --- | --- | --- | --- | --- | --- | --- | --- | --- | --- | --- | --- | --- |
| Cn1cc(C=O)c2nccnc21 | 94.9% | 120% | 123% | 113% | 104% | 82% | 78.2% | 119% | 109% | 118% | 101% | 106% | 111% | 112% | 123% | 101% | 108% | 102% | 120% |
| O=C(CC1(O)C(=O)Nc2ccccc21)c1ccc(C(=O)NCC2CCC3(CC2)OOC2(CCCCC2)OO3)cc1 (stereo not given) | 50.4% | 63.6% | 88.9% | 63.8% | 77.1% | -53.6% (active) | 54.9% | -34% (active) | 80% | 76.3% | 39.6% | 56.1% | 67% | 98.1% | 82% | 76.2% | 81% | 67.1% | 85.7% |
| CCCCCCCCCCCCCCCCCCOc1ccccc1COP(=O)(O)OOCC[N+](C)(C)C | 1.55% (active) | 42% | 87.6% | 3.04% (active) | 37.1% | -27.7% (active) | 21% | 9.57% (active) | -30.3% (active) | 9.26% (active) | 1.4% (active) | -12.3% (active) | -40.7% (active) | -64.7% (active) | 10.6% | 27.2% | 7.74% (active) | 11.5% | -29.1% (active) |
| [Cl][Hg][n]1c(-c2ccco2)nc2ccccc21 | 99% | 97.5% | 98.8% | 115% | 96.4% | 116% | 85.7% | 107% | 121% | 97.3% | 78.8% | 119% | 100% | 104% | 105% | 106% | 99.3% | 103% | 86.1% |
| COc1ccc2c(c1)c(-c1nc(-c3cn(C)c4ncccc34)cs1)cn2CCCCN1CCCCC1 | 15.3% | 56.6% | -31.4% (active) | -78.5% (active) | -61.2% (active) | 50.3% | -61.7% (active) | -90.8% (active) | -71.7% (active) | 7.63% (active) | -66.8% (active) | -73.9% (active) | -74.8% (active) | -80.1% (active) | -37.9% (active) | -50.1% (active) | -80.2% (active) | -68.3% (active) | -79.1% (active) |
| CN(C)C(=O)Oc1ccccc1-c1ccccc1 | 102% | 96.4% | 111% | 98.6% | 109% | 95.7% | 101% | 106% | 103% | 111% | 89.5% | 110% | 110% |  | 102% | 97.4% | 103% |  | 103% |
| CC(=O)Nc1ccc(NC(=O)c2ccc([As](O)O)cc2)cc1 | 103% | 116% | 118% | 131% | 104% | 112% | -2.06% (active) | 107% | 108% | 108% | 33.1% | 113% | 88.3% | 47.6% | 109% | 118% | 88.8% | 104% | 101% |
| COC(=O)[C@@H](C)C[C@H](Cc1ccccc1)NC(=O)c1nc([C@@H](C[C@H](C(C)C)N(C)C(=O)[C@@H](NC(=O)[C@H]2C[C@H](O)CCN2C)C(C)C)OC(C)=O)sc1C(C)C | 23.8% | -35.5% (active) | 26.5% | 1.87% (active) | 2.31% (active) | 25% | -21.9% (active) | 3.94% (active) | -65.9% (active) | -4.78% (active) | 5.9% (active) | 28.4% | 3.71% (active) | 18.9% | 13.8% | -16.8% (active) | -36.9% (active) | 66.1% | -22.4% (active) |

From PubChem BioAssay (NCI)
